# Data taken from PubChem BioAssay (Tox21).
# Records with an inconclusive call do not appear. Entries that show only a call come without a potency. Calls of active or inactive are those of the source. Unless noted, calls come from the whole dose curve; as a rule, active = well fitted curve in the direction sought with a large enough effect in the repeat runs; inconclusive = weak or mixed curves; inactive = no such curve, though single readings can be large; an effect the other way counts as inactive or inconclusive.
# Key:
# [1] = qHTS assay to test for compound auto fluorescence at 535 nm (green) in HEK293 cells (AID 720680); conditions: green autofluorescence 485/535 nm; series mostly up to 91.3 µM
# [2] = qHTS assay to test for compound auto fluorescence at 460 nm (blue) in HEK293 cell free culture (AID 720681); conditions: cell-free medium, autofluorescence 405/460 nm (blue); series mostly up to 91.3 µM
# In short: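 Test compounds were pinned into cell-free culture medium (DMEM with 10% FBS) and fluorescence was read directly at Ex/Em 405/460 nm. Signals were expressed as fluorescence equivalents of triamterene, with DMSO vehicle as control.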
# [3] = qHTS assay to test for compound auto fluorescence at 535 nm (green) in HEK293 cell free culture (AID 720682); conditions: cell-free medium, green autofluorescence 485/535 nm, hits give high values; series mostly up to 91.3 µM
# In short: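 Green-label autofluorescence (485 nm excitation, 535 nm emission) measured on compound added to cell-free culture medium (DMEM, 10% FBS). Output is expressed relative to fluorescein.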
# [4] = qHTS assay to test for compound auto fluorescence at 590 nm (red) in HEK293 cell free culture (AID 720683); conditions: cell-free medium autofluorescence, Ex540/Em590 red; series mostly up to 91.3 µM
# In short: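 Tox21 10K library compounds were pinned into cell-free DMEM with 10% FBS and fluorescence was read at excitation 540 nm. Activity is expressed as Rose Bengal sodium equivalency.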
# [5] = qHTS assay to test for compound auto fluorescence at 590 nm (red) in HepG2 cell free culture (AID 720684); conditions: cell-free medium autofluorescence, red 540/590 nm; series mostly up to 91.3 µM
# In short: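 Readout: intrinsic compound fluorescence at 590 nm emission after 540 nm excitation, scaled to Rose Bengal sodium. Matrix was cell-free MEM with 10% FBS; DMSO vehicle wells served as control.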
# [6] = qHTS assay to test for compound auto fluorescence at 460 nm (blue) in HepG2 cell free culture (AID 720685); conditions: Cell-free culture medium, blue autofluorescence 405/460 nm; series mostly up to 91.3 µM
# In short: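 Cell-free plates of MEM plus 10% FBS received 23 nL compound or DMSO vehicle; blue-channel (405/460 nm) intensity scored against triamterene as reference fluorophore.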
# [7] = qHTS assay to test for compound auto fluorescence at 535 nm (green) in HepG2 cell free culture (AID 720686); conditions: Cell-free medium, green autofluorescence 485/535 nm; series mostly up to 91.3 µM
# [8] = qHTS assay to test for compound auto fluorescence at 460 nm (blue) in HepG2 cells (AID 720687); conditions: autofluorescence 405/460 nm, 1 h; series mostly up to 91.3 µM
# In short: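 Cells (2,000/well in MEM with 10% FBS) attached overnight at 37 C, then were exposed to compound or DMSO for 1 hr at 37 C, 5% CO2. Fluorescence read at Ex/Em 405/460 nm, expressed as triamterene-equivalent signal.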
# [9] = target: Glucocorticoid receptor (Homo sapiens) (UniProt P04150); assay: qHTS assay to identify small molecule agonists of the glucocorticoid receptor (GR) signaling pathway (AID 720691; active = well fitted activation curve with a large enough effect in the signal ratio in the repeat runs, not every such curve was filed as active; the % refers to the signal ratio); conditions: GR-bla HeLa, beta-lactamase reporter ratio, 18 h; series mostly up to 62.4 µM
# Glucocorticoid receptor (Homo sapiens), sequence (P04150 whole entry, looked up): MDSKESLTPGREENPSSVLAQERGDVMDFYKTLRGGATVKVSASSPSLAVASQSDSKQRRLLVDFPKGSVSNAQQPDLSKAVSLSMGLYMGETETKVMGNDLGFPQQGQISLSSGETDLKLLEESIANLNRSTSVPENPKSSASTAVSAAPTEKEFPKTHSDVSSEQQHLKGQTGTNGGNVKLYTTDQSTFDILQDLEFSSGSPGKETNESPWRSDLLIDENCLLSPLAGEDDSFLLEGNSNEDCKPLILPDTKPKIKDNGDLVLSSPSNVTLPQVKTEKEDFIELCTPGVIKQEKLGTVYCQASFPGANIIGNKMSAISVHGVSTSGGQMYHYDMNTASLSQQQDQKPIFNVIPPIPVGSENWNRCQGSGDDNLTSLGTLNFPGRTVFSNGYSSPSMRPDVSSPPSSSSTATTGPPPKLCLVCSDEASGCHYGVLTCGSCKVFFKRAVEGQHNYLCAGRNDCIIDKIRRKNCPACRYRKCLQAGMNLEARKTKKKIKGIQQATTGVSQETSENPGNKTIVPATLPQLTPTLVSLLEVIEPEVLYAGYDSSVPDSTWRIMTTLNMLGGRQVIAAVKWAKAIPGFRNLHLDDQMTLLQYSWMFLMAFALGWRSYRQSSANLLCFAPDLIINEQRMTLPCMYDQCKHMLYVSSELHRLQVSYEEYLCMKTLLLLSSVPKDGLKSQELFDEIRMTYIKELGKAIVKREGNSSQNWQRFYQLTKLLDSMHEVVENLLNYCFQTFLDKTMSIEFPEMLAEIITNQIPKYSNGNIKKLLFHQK
# In short: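 Cells: GR-bla HeLa, endogenous GR with stably integrated GRE-beta-lactamase reporter. Treatment 18 h, 37 C, compounds delivered in DMSO. Detection via LiveBLAzer B/G FRET substrate, 2 h RT, fluorescence intensity.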
# [10] = target: Glucocorticoid receptor (Homo sapiens) (UniProt P04150); assay: qHTS assay to identify small molecule antagonists of the glucocorticoid receptor (GR) signaling pathway (AID 720692; active = well fitted inhibition curve with a large enough effect in the signal ratio in the repeat runs, not every such curve was filed as active; the % refers to the signal ratio); conditions: GR-bla HeLa, beta-lactamase FRET ratio, dexamethasone-stimulated, 18 h; series mostly up to 58.5 µM
# In short: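 Quantitative HTS in antagonist format: HeLa cells expressing endogenous GR and a stably integrated GRE-bla reporter, stimulated with 5 nM dexamethasone (final) alongside test compounds for 18 h.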
# [11] = qHTS assay to identify small molecule antagonists of the glucocorticoid receptor (GR) signaling pathway - cell viability counter screen (AID 720693); conditions: GR-bla HeLa viability, CellTiter-Glo luminescence, 18 h, with 5 nM dexamethasone present; series mostly up to 58.5 µM; note: nearly all actives have a fitted effect of over 55% in size
# [12] = qHTS assay for identifying genotoxic compounds that show differential cytotoxicity against isogenic chicken DT40 cell lines with known DNA damage response pathways - wild type cell line (AID 743012); conditions: DT40 wild type chicken cells viability, CellTiter-Glo, 40 h; series mostly up to 68.4 µM; note: nearly all actives have a fitted effect of over 60% in size; note: potency is the fitted concentration of half-maximal effect
# In short: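 Luminescent ATP viability signal (CellTiter-Glo, 30 min RT) recorded after wild type DT40 cells were incubated with compounds for 40 h at 37 C/5% CO2.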
# [13] = qHTS assay to identify small molecule antagonists of the androgen receptor (AR) signaling pathway - cell viability counter screen (AID 743033; note: nearly all actives have a fitted effect of over 45% in size); conditions: AR-bla HEK293 viability, CellTiter-Glo luminescence, 16 h; series mostly up to 58.5 µM
# [14] = qHTS assay for identifying genotoxic compounds that show differential cytotoxicity against isogenic chicken DT40 cell lines with known DNA damage response pathways - Rad54/Ku70 mutant cell line (AID 743015); conditions: DT40 Rad54/Ku70 mutant viability, CellTiter-Glo, 40 h; series mostly up to 66.8 µM; note: nearly all actives have a fitted effect of over 60% in size; note: potency is the fitted concentration of half-maximal effect
# [15] = qHTS assay to identify small molecule antagonists of the androgen receptor (AR) signaling pathway using the MDA cell line - cell viability counter screen (AID 743041; note: nearly all actives have a fitted effect of over 45% in size); conditions: MDA-kb2 viability, CellTiter-Fluor, 16 h, cells co-treated with R1881 androgen agonist; series mostly up to 70.3 µM
# In short: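 qHTS viability read-out; MDA-kb2 AR-luc; R1881-stimulated; 16 h exposure at 37C, 0% CO2; CellTiter-Fluor, 30 min; fluorescence intensity.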
# [16] = qHTS assay for identifying genotoxic compounds that show differential cytotoxicity against isogenic chicken DT40 cell lines with known DNA damage response pathways - Rev3 mutant cell line (AID 743014); conditions: chicken DT40 Rev3-/- viability, CellTiter-Glo, 40 h; series mostly up to 68.4 µM; note: nearly all actives have a fitted effect of over 55% in size; note: potency is the fitted concentration of half-maximal effect
# [17] = target: Androgen receptor (Homo sapiens) (UniProt P10275); assay: qHTS assay to identify small molecule agonists of the androgen receptor (AR) signaling pathway using the MDA cell line (AID 743040; note: nearly all actives have a fitted effect of over 20% in size); conditions: MDA-kb2 AR-luc cells, MMTV luciferase, 16 h, hits give high values; series mostly up to 70.3 µM
# Androgen receptor (Homo sapiens), sequence (P10275 whole entry, looked up): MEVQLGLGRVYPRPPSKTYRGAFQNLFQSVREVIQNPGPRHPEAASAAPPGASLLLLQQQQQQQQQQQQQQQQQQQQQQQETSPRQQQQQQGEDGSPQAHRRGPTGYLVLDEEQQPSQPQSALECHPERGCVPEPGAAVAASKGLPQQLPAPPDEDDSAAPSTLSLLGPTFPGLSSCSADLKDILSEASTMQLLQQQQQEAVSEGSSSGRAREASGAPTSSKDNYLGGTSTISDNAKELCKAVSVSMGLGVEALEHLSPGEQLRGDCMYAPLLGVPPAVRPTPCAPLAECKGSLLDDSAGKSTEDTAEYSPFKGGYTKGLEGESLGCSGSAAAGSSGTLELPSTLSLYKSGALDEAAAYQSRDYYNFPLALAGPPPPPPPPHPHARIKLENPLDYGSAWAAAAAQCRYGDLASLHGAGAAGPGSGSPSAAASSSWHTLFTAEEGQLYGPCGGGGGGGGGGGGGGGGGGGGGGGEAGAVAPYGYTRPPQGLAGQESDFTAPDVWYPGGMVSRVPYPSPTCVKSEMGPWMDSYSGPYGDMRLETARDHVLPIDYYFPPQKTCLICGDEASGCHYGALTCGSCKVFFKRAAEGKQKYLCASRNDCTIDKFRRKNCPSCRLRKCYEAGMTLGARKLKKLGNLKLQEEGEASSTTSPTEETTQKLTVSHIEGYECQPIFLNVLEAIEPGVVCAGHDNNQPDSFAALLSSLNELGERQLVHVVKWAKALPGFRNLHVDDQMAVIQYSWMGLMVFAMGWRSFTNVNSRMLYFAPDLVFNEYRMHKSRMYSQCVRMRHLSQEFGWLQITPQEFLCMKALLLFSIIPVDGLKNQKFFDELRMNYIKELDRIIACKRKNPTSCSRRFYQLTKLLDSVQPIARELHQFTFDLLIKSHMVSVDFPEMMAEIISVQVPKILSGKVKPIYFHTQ
# In short: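 Agonist activity is measured as luciferase luminescence in human MDA-kb2 cells whose MMTV reporter responds to both AR and GR. Compounds in DMSO incubate 16 h at 37C, 0% CO2, and ONE-Glo is read after 30 min.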
# [18] = target: Androgen receptor (Homo sapiens) (UniProt P10275); assay: qHTS assay to identify small molecule antagonists of the androgen receptor (AR) signaling pathway using the MDA cell line (AID 743042; note: nearly all actives have a fitted effect of over 55% in size); conditions: MDA-kb2 AR-luc, MMTV luciferase, R1881 antagonist, 16 h; series mostly up to 70.3 µM
# In short: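 MDA-kb2 cells (human breast carcinoma, stably carrying an MMTV-luciferase reporter responsive to AR and GR) were plated at 3,000 cells/well and preincubated 5 hr at 37C, then given compound plus R1881 agonist for 16 h. ONE-Glo luminescence was read.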
# [19] = target: Androgen receptor (Homo sapiens) (UniProt P10275); assay: qHTS assay to identify small molecule antagonists of the androgen receptor (AR) signaling pathway (AID 743035; active = well fitted inhibition curve with a large enough effect in the signal ratio in the repeat runs, not every such curve was filed as active; the % refers to the signal ratio); conditions: HEK293 AR-UAS-bla, R1881-stimulated, beta-lactamase FRET, 16 h; series mostly up to 58.5 µM
# In short: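 Quantitative HTS of the Tox21 10K library used HEK293 AR-UAS-bla cells stimulated with R1881 alongside compound for 16 h at 37C, followed by beta-lactamase FRET detection (LiveBLAzer B/G, 2 h, RT).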
# [20] = target: Androgen receptor (Homo sapiens) (UniProt P10275); assay: qHTS assay to identify small molecule agonists of the androgen receptor (AR) signaling pathway (AID 743036; active = well fitted activation curve with a large enough effect in the signal ratio in the repeat runs, with a control signal flat, not every such curve was filed as active; the % refers to the signal ratio); conditions: HEK293 AR-UAS-bla GripTite, beta-lactamase FRET ratio, 16 h; series mostly up to 62.4 µM
# In short: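 AR-UAS-bla HEK293 cells, plated 4 h before dosing, were treated with compound for 16 h at 37C. beta-Lactamase reporter read after 2 h with LiveBLAzer B/G FRET substrate at room temperature.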
Compound,outcome [1],Potency [2],outcome [3],outcome [4],outcome [5],outcome [6],outcome [7],outcome [8],Potency [9],Potency [10],Potency [11],Potency [12],Potency [13],Potency [14],Potency [15],Potency [16],outcome [17],Potency [18],Potency [19],outcome [20]
CCOC(=O)CC(O)(CC(=O)OCC)C(=O)OCC,inactive,inactive,inactive,inactive,inactive,inactive,inactive,inactive,inactive,inactive,inactive,inactive,inactive,–,–,–,–,–,–,–
C=CC(C)(O)CC/C=C(/C)CCC=C(C)C (stereo not drawn),inactive,inactive,inactive,inactive,inactive,inactive,inactive,inactive,inactive,inactive,inactive,–,inactive,61.1 µM (active),inactive,–,–,–,–,–
CCOC(OCC)OCC,inactive,inactive,inactive,inactive,inactive,inactive,inactive,inactive,inactive,inactive,inactive,inactive,inactive,inactive,inactive,inactive,–,–,–,–
O=C(O)c1ccccc1-n1cc(C(=O)O)c(=O)c2cc(Nc3c(F)cc(F)cc3Cl)c(Cl)cc21,inactive,inactive,inactive,inactive,inactive,inactive,inactive,inactive,inactive,inactive,inactive,–,inactive,inactive,inactive,inactive,–,–,–,–
Clc1cc(Cl)c2c(c1)N=C1CCCCCN1C2,inactive,inactive,inactive,inactive,inactive,inactive,inactive,inactive,inactive,inactive,inactive,13.3 µM (active),inactive,13.3 µM (active),–,8.41 µM (active),–,–,–,–
CC(O)CN (stereo not drawn),inactive,inactive,inactive,inactive,inactive,inactive,inactive,inactive,inactive,inactive,inactive,inactive,inactive,inactive,inactive,inactive,–,–,–,–
CC(C(=O)O)c1ccc2c(c1)Cc1cccnc1O2 (stereo not drawn),inactive,inactive,inactive,inactive,inactive,inactive,inactive,inactive,inactive,inactive,inactive,inactive,inactive,inactive,–,inactive,inactive,inactive,–,–
O=C(O)CNc1ccccc1,inactive,inactive,inactive,inactive,inactive,inactive,inactive,inactive,inactive,inactive,inactive,inactive,inactive,inactive,inactive,inactive,–,–,–,–
O=c1[nH]nc(-c2ccc([N+](=O)[O-])o2)o1,inactive,inactive,inactive,inactive,inactive,inactive,inactive,inactive,inactive,inactive,inactive,–,inactive,–,–,19.3 µM (active),–,–,–,–
SCCOCCOCCS,inactive,inactive,inactive,inactive,inactive,inactive,inactive,inactive,inactive,inactive,inactive,inactive,inactive,inactive,inactive,–,–,–,–,–
CCCC(=O)OCCC(C)C,inactive,inactive,inactive,inactive,inactive,inactive,inactive,inactive,inactive,inactive,inactive,inactive,inactive,inactive,inactive,inactive,inactive,inactive,inactive,inactive
NC(=O)c1ccccc1,inactive,inactive,inactive,inactive,inactive,inactive,inactive,inactive,inactive,inactive,inactive,inactive,inactive,inactive,inactive,–,inactive,inactive,inactive,inactive
Clc1nc2ccccc2nc1Cl,inactive,inactive,inactive,inactive,inactive,inactive,inactive,inactive,inactive,inactive,inactive,inactive,inactive,inactive,inactive,–,–,–,–,–
O=C(Nc1ccc2c(c1)Cc1ccccc1-2)C(F)(F)F,inactive,inactive,inactive,inactive,inactive,inactive,inactive,inactive,inactive,inactive,inactive,–,inactive,54.5 µM (active),inactive,–,–,–,–,–
CC(C)Oc1ccccc1O,inactive,inactive,inactive,inactive,inactive,inactive,inactive,inactive,inactive,inactive,inactive,–,inactive,inactive,–,–,–,–,–,–
CCCN(C1CCN(C(=O)C2CCNCC2)CC1)[C@@H]1CCc2ccc(OC)cc2C1,inactive,inactive,inactive,inactive,inactive,inactive,inactive,inactive,inactive,inactive,inactive,15.4 µM (active),inactive,19.3 µM (active),–,–,inactive,inactive,–,inactive
